IL1B secr inh: inhibitors of inflammasome signaling (IL-1 beta secretion); activity change, % at 57.5 µM; AID 743279; THP-1 LPS/ATP IL-1B secretion, AlphaLISA, 16 h; stronger effect = lower value; 360,000 compounds, 4.7% hits; in the data active means activity change below about -50%; inconclusive means mostly about -30% to -49%
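Secreted IL-1B measured by AlphaLISA bead assay after 16 h compound exposure of THP-1 cells; compounds (final up to 57.5 uM) added 1 h before LPS (250 ng/mL) and ATP (1.25 mM) stimulation; lower signal means less secretion.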
HT1080 IDH1KD tx: toxicity to HT-1080 IDH1 knockdown cells (counter line); HT-1080 IDH1 knockdown viability, ATP luminescence, 48 h; 360,000 compounds, 2% hits; Potency, µM (titrated, usually from 46.1 µM), for the others: top-dose activity, negative = toxicity, usual class: cytotoxic;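 further: potency means the concentration at half of the fitted maximal effect; 0% = DMSO wells and -100% = cell-free medium wells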
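% activity derives from luminescence (CellTiter-Glo), normalised to DMSO and no-cell wells. HT-1080-IDH1KD cells, 750/well, had 48 h compound exposure at 37 °C.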
HT1080NT lethal: kills 2HG-producing HT-1080-NT fibrosarcoma cells | HT-1080-NT fibrosarcoma viability, CellTiter-Glo ATP luminescence, 48 h | Potency, µM (doses to about 46.1 µM), for inactives: at the highest dose activity, negative = less viability, most hits filed as cytotoxic | 360,000 compounds, 1.6% hits;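 further: NT is the 2HG producing partner of a matched IDH1 knockdown line; potency means the concentration at half of the fitted maximal effect; 0% = DMSO-treated cells and -100% = media-only wells without cells; nearly all actives have a fitted effect of over 55% in size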
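HT-1080-NT; 750 cells/well; 5% FBS RPMI; 48 h compound, 37 degrees C; CellTiter-Glo luminescence; curve fitting and curve-class assignment.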
TDP1 cell CPT: growth inhibition of DT40 Tdp1-/-;hTDP1 cells with camptothecin (screen for TDP1 inhibitors) | chicken DT40 Tdp1-/-;hTDP1 cells + 20 nM CPT, ATP luminescence, 48 h | 420,000 compounds, 12% hits | Potency, µM (titrated, usually from 46.2 µM), for the others: at the top dose activity change, negative = growth inhibition, hits mostly inhibitors; further: potency means the concentration at half of the fitted maximal effect; nearly all actives have a fitted effect of over 55% in size
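Chicken DT40 Tdp1-/- cells stably complemented with human TDP1 were seeded at 400 cells/well in medium containing 20 nM camptothecin, exposed to pin-transferred compounds, and grown at 37 °C for at least 48 hr. Viability was read as ATP luminescence.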
TDP1 cell noCPT: qHTS for Inhibitors of human tyrosyl-DNA phosphodiesterase 1 (TDP1): qHTS in cells in absence of CPT. 420,000 compounds, 15% hits. Potency, µM (top dose mostly 46.2 µM), inactives show top-dose activity change, negative = growth inhibition, hits mostly inhibitors. DT40 Tdp1-/- hTDP1 cells, no CPT, ATP luminescence, 48 h; further: potency means the concentration at half of the fitted maximal effect; nearly all actives have a fitted effect of over 55% in size
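Chicken DT40 Tdp1-/- cells complemented with human TDP1, screened without camptothecin (DMSO vehicle only), 400 cells/well. Compounds pin-transferred, cells incubated at 37 °C for at least 48 hr. Growth read as ATP-dependent luminescence (CellTiter-Glo, 30 min at RT).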
* = called active by the depositor; u = inconclusive; x = not tested or not shown. Only some compounds are listed: those with a hit (about 19% of all), similar ones and a draw of the others. Unless noted, the call rests on the fitted dose curve; in most records, active means well fitted curve in the direction sought with a large enough effect; inconclusive means small, poorly fitted or top-dose-only effect, or another doubt; inactive means no such curve, though single readings can be large; an effect the other way counts as inactive or inconclusive. Unless noted, on the % scale 0 is the no-effect control and ±100 the full control effect.

SMILES	IL1B secr inh	HT1080 IDH1KD tx	HT1080NT lethal	TDP1 cell CPT	TDP1 cell noCPT
CCCCCc1ccc2cc(C#N)ccc2n1	0.0	5.6%	21.2%	-22.9%	-1.7%
CC(C)CN(C[C@@H](O)[C@H](Cc1ccccc1)NC(=O)O[C@H]1CO[C@H]2OCC[C@H]21)S(=O)(=O)c1ccc(N)cc1	x	x	x	-5.8%	u
CC(=O)C[C@@H]1OC[C@H](C(C)C)N1S(=O)(=O)c1ccc(C)cc1	19.5	3.0%	-0.4%	u	u
CC(=O)Nc1ccccc1-c1nc2cc(C#N)c(C#N)cc2[nH]c1=O	7.9	8.0%	-2.4%	20.6µM*	20.6µM*
O=C(NC(=S)N1CCN(c2ccc([N+](=O)[O-])cc2)CC1)c1ccccc1F	-10.0	22.6%	5.2%	u	20.6µM*
O=C(c1ccccc1)N1CCC(=O)N(C(CO)Cc2ccccc2)CC1 (configuration not stated)	-8.0	-2.9%	-3.6%	-7.5%	-8.7%
CC1CCN(c2nc3ccccc3nc2C(F)(F)F)CC1	x	x	x	-16.7%	-9.4%
Cc1cccc(CN2CCN(C(=O)CCl)CC2)c1	-106.0*	u	-4.0%	14.6µM*	16.4µM*
CN1CCN(CC(=O)Nc2nc3ccccc3s2)CC1	-6.8	-0.6%	-2.8%	-0.8%	-23.3%
COc1ccc(CC(=O)Nc2sc3c(c2C(=O)Nc2ccc(C)cc2)CCCCC3)cc1	x	x	x	u	16.4µM*
CC(=O)c1cccc(NC(=O)CN2C(=O)c3ccccc3Sc3ncccc32)c1	x	x	x	16.4µM*	8.2µM*
Cn1c(CCN2CCN(c3ccccn3)CC2)nc2cc(NC(=O)COc3ccc(Cl)cc3)ccc21	-5.0	-29.8%	u	18.4µM*	4.11µM*
CC(NCCCOc1cccc2ccccc12)c1ccccc1 (configuration not stated)	-73.8*	u	u	u	18.4µM*
COc1ccc(Nc2nc(-c3cccs3)nc3ccccc23)cc1S(=O)(=O)N1CCOCC1	-66.3*	u	16.4µM*	18.4µM*	3.26µM*
CN(C)S(=O)(=O)c1ccc(C(=O)Nc2cc(S(=O)(=O)Nc3ccccc3Cl)ccc2N2CCCCC2)cc1	-4.5	1.7%	7.8%	8.2µM*	16.4µM*
Cc1cc(OCC(=O)Nc2ccc(Br)cc2)cc2c1C(=O)CC(C)(C)O2	-81.3*	-3.1%	-16.2%	29.1µM*	23.1µM*
COc1ccc(N2CCN(C(=S)NC(C)c3ccccc3)CC2)cc1 (configuration not stated)	-12.4	-1.0%	2.3%	u	14.6µM*
CCOC(=O)N1CCN(Cc2nc3cc([N+](=O)[O-])ccc3n2C(C)C)CC1	x	x	x	20.6µM*	u
COC(=O)[C@@]1(Cc2ccc(OC)cc2)[C@H]2c3cc(C(=O)N4CCCC4)n(Cc4cc(C)n(C)n4)c3C[C@H]2CN1C(=O)c1ccccc1	-29.3	-11.1%	3.2%	u	u
COc1ccc(C(C)=O)cc1CSc1nnc(Nc2ccc(C)cc2)s1	-66.5*	u	u	u	23.1µM*
CCOC(=O)C1=CN(Cc2cccc(F)c2)S(=O)(=O)N(CC)C1c1ccc(C(F)(F)F)cc1 (configuration not stated)	-2.4	-3.3%	-3.4%	20.6µM*	23.1µM*
CCc1sc(Nc2ccc(Cl)cc2)nc1-c1cc2cccc(OC)c2oc1=O	x	x	x	u	20.6µM*
CN(C)S(=O)(=O)c1cccc(NC(=S)NC2CCCCC2)c1	24.0	-18.5%	3.5%	-22.3%	-8.3%
COc1cccc(N2CCN(C(=O)c3cccc(S(=O)(=O)N4CCCC4)c3)CC2)c1	22.9	-3.4%	-1.0%	-2.0%	u
COc1ccccc1CCNC(=O)CCc1c(C)c2cc3c(C)coc3cc2oc1=O	x	x	x	16.4µM*	u
COC(=O)c1ccc(NC(=O)C2CCN(C(=O)c3cc(OC)c(OC)c(OC)c3)CC2)cc1	16.9	15.5%	6.4%	u	u

High-throughput results (PubChem BioAssay)
